Data from the supplement of paper PMC10849652.
Of roughly 7,900 targets only a part is listed; those with a hit were picked by preference. About 0.6% of all pairs of compound and target were hits. A number with no mark means an inactive call.

Experiments:
Assay in all cases: log2 fold change, soluble protein after heating vs DMSO (PISA); higher = thermal stabilisation; K562 cells, 10 uM, 30 min; active = over 0.2 and 3.5 SD of the protein, either way, in both replicates (recomputed)
[1] = compound: CC1=C(C=C(C=C1)NC(=O)C2=CC(=CC=C2)C(C)(C)C#N)NC3=CC4=C(C=C3)N=CN(C4=O)C
Summary of the method: (§1)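 Aliquots of K562 cells (2×10^6 cells/mL) treated with 10 μM compound for 30 min were heated for 3 min over 48°C-58°C. After pooling and extraction in PBS with 0.5% NP-40 at 4°C, soluble protein from a 21,000xg, 90 min spin was quantified by TMTpro 16plex LC-MS/MS with channel sums equalised. Thermal stability is expressed against control samples, from duplicates, as a log2 fold change.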

[2] = compound: CC1=C(C=C(C=C1)NC(=O)C2=CC(=CC=C2)N(C)C)NC(=O)C3=CC=C(C=C3)O
Summary of the method: as §1

[3] = compound: CC1=CC=C(C=C1)SC2=C3C=C(SC3=CN=C2)C(=O)N
Summary of the method: as §1

[4] = compound: CC1=NC(=CC=C1)C2=C(N=C(N2)C(C)(C)C)C3=CC4=NC=CN=C4C=C3
Summary of the method: as §1

[5] = compound: CCCCN(Cc1ccc(C(=O)NO)cc1)C(=O)Nc1ccccc1 [Nexturastat A]
Summary of the method: as §1

[6] = compound: CCCS(=O)(=O)Nc1ccc(F)c(C(=O)c2c[nH]c3ncc(-c4ccc(Cl)cc4)cc23)c1F [vemurafenib]
Summary of the method: as §1

[7] = compound: CCCS(=O)(=O)Nc1ccc(F)c(C(=O)c2c[nH]c3ncc(Cl)cc23)c1F
Summary of the method: as §1

[8] = compound: CCCc1cc(C)[nH]c(=O)c1CNC(=O)c1cc(-c2ccnc(N3CCN(C)CC3)c2)cc2c1cnn2C(C)C
Summary of the method: as §1

[9] = compound: CCN(CC)Cc1ccc2cc(COC(=O)Nc3ccc(C(=O)NO)cc3)ccc2c1 [givinostat]
Summary of the method: as §1

[10] = compound: CCN(CCCOc1ccc2c(Nc3cc(CC(=O)Nc4cccc(F)c4)[nH]n3)ncnc2c1)CCOP(=O)(O)O [barasertib]
Summary of the method: as §1

[11] = compound: CC[C@@H]1C(=O)N(C)c2cnc(Nc3ccc(C(=O)NC4CCN(C)CC4)cc3OC)nc2N1C1CCCC1
Summary of the method: as §1

[12] = compound: CC[C@@H]1C(=O)N(C)c2cnc(Nc3ccc(C(=O)N[C@H]4CC[C@H](N5CCN(CC6CC6)CC5)CC4)cc3OC)nc2N1C(C)C [volasertib]
Summary of the method: as §1

[13] = compound: CC[C@H](C)N1C=C(C2=C(C=C(C=C21)C3=CN=C(C=C3)N4CCNCC4)C(=O)NCC5=C(C=C(NC5=O)C)C)C
Summary of the method: as §1

[14] = compound: CC[C@H](C)[C@@H](C(=O)N[C@@H]([C@@H](C)O)C(=O)N[C@@H](CC(C)C)C(=O)[C@]1(CO1)C)NC(=O)[C@H]([C@@H](C)CC)N(C)C(=O)C [epoxomicin]
Summary of the method: as §1

[15] = compound: CCn1c(C(=O)N(C2CC2)C2CC2)cc2c3c(ncn3C)c(Nc3cc(C)n(C)n3)nc21
Summary of the method: as §1

[16] = compound: CCn1cc(-c2ccnc3[nH]c(-c4cccc(CN(C)C)c4)cc23)c(-c2ccc(NC(=O)N(C)C)cc2)n1
Summary of the method: as §1

[17] = compound: CN(C)CC(=O)Nc1ccc2[nH]c(=O)c3ccccc3c2c1
Summary of the method: as §1

[18] = compound: CN(CCOC1=CC=C(C=C1)C[C@H]2C(=O)NC(=O)S2)C3=CC=CC=N3 (racemic) [rosiglitazone]
Summary of the method: as §1

[19] = compound: CN1C2=C(C3=C1C(=O)N(N=C3)CC4=CC(=CC=C4)N)SC(=C2)S(=O)C
Summary of the method: as §1

[20] = compound: CN1CCC(CNc2ccc3ncc(-c4cccc(OC(F)(F)F)c4)n3n2)CC1
Summary of the method: as §1

UniProt P33947, sequence (P33947 whole entry, looked up): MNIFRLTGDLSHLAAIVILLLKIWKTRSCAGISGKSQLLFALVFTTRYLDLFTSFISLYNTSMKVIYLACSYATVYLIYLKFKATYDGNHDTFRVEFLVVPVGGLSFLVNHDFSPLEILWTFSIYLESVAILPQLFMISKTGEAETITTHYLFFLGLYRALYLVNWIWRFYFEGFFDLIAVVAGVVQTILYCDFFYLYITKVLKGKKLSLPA
UniProt P50748, sequence (P50748 whole entry, looked up): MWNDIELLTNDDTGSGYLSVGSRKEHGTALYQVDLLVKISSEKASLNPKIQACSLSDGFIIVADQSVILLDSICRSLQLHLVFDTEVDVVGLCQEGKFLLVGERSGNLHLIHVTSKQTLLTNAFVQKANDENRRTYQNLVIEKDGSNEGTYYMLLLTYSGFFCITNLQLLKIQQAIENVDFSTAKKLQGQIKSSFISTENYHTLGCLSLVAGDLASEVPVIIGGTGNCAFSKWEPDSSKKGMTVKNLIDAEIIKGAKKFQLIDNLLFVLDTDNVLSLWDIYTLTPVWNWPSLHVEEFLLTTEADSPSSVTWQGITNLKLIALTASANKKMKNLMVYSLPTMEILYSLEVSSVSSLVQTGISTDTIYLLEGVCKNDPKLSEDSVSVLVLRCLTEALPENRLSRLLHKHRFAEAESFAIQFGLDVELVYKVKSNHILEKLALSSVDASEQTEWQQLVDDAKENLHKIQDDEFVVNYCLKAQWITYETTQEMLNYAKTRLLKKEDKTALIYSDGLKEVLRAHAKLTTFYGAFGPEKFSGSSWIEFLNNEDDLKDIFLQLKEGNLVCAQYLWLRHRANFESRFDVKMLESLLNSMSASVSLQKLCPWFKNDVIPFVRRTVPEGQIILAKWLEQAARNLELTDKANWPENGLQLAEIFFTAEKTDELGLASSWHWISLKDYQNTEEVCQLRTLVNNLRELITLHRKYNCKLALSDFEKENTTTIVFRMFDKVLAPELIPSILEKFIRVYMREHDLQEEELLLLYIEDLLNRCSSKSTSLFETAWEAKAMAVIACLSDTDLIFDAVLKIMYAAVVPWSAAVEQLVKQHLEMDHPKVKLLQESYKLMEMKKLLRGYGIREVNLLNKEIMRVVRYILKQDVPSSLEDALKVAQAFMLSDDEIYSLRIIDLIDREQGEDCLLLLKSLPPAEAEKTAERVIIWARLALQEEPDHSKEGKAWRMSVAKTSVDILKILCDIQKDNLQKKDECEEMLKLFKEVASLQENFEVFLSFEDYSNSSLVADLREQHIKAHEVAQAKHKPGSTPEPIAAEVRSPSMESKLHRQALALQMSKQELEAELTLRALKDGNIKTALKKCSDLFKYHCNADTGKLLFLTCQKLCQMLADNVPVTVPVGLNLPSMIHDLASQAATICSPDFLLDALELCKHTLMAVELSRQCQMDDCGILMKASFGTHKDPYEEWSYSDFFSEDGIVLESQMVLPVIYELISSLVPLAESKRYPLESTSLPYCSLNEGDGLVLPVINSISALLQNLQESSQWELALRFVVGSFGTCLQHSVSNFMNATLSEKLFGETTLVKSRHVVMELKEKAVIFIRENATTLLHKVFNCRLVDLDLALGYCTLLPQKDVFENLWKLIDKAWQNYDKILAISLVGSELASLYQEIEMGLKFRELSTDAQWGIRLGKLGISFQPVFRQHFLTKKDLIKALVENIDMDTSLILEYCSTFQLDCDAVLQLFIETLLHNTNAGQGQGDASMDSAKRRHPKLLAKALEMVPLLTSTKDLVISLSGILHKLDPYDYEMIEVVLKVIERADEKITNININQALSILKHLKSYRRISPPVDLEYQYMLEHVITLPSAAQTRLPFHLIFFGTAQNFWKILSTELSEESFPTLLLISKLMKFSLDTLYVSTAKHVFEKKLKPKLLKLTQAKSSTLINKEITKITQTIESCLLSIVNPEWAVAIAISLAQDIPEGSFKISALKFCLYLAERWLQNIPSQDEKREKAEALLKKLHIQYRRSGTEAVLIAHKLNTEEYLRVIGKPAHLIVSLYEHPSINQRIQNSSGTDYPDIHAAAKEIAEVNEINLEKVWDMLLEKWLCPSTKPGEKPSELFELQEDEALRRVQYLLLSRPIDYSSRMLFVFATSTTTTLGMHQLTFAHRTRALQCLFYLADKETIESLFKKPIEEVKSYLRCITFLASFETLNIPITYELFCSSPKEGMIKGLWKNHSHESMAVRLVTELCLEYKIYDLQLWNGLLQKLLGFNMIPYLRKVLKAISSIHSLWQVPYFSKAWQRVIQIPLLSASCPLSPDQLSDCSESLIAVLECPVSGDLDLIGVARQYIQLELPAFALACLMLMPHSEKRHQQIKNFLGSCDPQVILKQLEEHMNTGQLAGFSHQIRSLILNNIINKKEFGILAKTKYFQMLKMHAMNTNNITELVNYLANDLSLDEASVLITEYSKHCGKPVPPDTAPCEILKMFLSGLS
UniProt Q92615, sequence (Q92615 whole entry, looked up): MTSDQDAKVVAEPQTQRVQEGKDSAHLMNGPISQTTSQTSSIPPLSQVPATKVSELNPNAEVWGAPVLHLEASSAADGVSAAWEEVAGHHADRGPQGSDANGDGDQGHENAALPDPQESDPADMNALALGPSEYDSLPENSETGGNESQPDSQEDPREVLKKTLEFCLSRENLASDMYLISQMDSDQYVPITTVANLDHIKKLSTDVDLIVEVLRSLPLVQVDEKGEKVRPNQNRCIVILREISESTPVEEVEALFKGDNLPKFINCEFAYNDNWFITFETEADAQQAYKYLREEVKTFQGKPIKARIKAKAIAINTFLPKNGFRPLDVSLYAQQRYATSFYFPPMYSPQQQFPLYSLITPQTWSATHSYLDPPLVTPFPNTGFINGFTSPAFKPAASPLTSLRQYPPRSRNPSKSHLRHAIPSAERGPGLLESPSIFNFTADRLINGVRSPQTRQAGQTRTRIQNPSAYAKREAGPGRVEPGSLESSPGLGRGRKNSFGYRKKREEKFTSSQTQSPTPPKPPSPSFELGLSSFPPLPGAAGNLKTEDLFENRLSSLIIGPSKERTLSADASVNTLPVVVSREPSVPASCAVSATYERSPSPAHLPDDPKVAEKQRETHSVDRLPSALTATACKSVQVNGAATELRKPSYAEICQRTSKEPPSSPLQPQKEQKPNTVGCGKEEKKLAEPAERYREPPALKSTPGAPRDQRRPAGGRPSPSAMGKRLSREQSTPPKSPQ
UniProt Q4G0J3, sequence (Q4G0J3 whole entry, looked up): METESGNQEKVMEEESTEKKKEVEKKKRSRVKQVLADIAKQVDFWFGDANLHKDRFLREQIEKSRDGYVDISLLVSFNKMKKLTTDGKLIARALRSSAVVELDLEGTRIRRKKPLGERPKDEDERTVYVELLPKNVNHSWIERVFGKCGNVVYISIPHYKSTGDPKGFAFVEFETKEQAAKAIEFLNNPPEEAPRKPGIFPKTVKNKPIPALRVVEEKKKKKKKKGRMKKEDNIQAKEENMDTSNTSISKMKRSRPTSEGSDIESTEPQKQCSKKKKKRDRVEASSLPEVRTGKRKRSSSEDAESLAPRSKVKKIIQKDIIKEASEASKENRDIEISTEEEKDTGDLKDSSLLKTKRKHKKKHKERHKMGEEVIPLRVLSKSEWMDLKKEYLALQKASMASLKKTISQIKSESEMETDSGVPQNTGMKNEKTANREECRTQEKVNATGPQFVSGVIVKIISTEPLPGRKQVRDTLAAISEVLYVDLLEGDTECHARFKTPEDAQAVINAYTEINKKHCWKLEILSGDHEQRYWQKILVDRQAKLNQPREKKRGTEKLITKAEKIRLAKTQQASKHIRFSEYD
UniProt O43766, sequence (O43766 whole entry, looked up): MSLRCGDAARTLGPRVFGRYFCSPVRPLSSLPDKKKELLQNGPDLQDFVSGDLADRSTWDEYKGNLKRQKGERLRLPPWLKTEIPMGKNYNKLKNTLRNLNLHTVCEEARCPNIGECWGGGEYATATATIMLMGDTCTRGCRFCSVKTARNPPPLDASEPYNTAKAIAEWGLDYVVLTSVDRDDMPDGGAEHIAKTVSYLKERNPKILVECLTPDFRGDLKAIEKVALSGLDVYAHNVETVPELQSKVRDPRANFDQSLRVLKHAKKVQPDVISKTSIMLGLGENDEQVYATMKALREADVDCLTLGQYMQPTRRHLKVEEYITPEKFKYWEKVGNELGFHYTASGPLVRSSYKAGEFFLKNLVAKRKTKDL
UniProt P20700, sequence (P20700 whole entry, looked up): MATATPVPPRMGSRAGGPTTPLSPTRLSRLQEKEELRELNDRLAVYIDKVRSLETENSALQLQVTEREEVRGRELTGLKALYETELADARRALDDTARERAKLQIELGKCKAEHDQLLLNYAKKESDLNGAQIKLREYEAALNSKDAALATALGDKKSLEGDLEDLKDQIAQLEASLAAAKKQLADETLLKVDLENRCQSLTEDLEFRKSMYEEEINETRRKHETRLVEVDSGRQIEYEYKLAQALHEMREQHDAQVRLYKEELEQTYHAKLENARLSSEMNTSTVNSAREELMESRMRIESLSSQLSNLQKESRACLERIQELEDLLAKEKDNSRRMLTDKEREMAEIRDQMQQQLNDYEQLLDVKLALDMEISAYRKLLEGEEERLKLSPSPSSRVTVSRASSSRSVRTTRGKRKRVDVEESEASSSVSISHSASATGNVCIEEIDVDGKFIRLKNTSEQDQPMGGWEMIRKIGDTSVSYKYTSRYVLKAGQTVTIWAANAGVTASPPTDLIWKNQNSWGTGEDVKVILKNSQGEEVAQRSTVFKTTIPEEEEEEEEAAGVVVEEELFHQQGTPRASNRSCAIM
UniProt Q8NE86, sequence (Q8NE86 whole entry, looked up): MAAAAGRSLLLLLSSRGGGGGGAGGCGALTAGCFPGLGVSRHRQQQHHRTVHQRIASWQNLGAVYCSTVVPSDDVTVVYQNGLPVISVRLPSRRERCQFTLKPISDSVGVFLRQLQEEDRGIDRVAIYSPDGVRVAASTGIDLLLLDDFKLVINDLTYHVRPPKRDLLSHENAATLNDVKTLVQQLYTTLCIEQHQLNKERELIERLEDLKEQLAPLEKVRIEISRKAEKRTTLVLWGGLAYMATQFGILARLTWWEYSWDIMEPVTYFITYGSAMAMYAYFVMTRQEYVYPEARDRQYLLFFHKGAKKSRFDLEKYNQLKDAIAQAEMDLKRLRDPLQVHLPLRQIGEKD

| Target | log2 fold change [1] | log2 fold change [2] | log2 fold change [3] | log2 fold change [4] | log2 fold change [5] | log2 fold change [6] | log2 fold change [7] | log2 fold change [8] | log2 fold change [9] | log2 fold change [10] | log2 fold change [11] | log2 fold change [12] | log2 fold change [13] | log2 fold change [14] | log2 fold change [15] | log2 fold change [16] | log2 fold change [17] | log2 fold change [18] | log2 fold change [19] | log2 fold change [20] |
| --- | --- | --- | --- | --- | --- | --- | --- | --- | --- | --- | --- | --- | --- | --- | --- | --- | --- | --- | --- | --- |
| LSS (UniProt P48449) | -0.032 | -0.122 | -0.071 | 0.054 | 0.012 | 0.03 | 0.073 | 0 | 0.766 (active) | 0.382 | 0.024 | 0.719 (active) | 0.074 | 0.129 | -0.056 | -0.024 | 0.055 | 0.077 | -0.025 | 0.384 |
| MAP3K20 (UniProt Q9NYL2) | -0.448 (active) | -0.098 | -0.014 | 0.03 | 0.062 | -0.254 | -0.163 | 0.022 | -0.089 | -0.02 | 0.038 | -0.026 | 0.08 | 0.008 | 0.011 | -0.016 | -0.02 | 0.035 | 0.126 | -0.12 |
| KLHDC4 (UniProt Q8TBB5) | -0.027 | -0.003 | -0.007 | -0.092 | 0.18 | 0.096 | 0.076 | -0.223 | -0.011 | 0.028 | 0.091 | -0.342 | 0.012 | -0.026 | 0.036 | -0.064 | 0.065 | -0.012 | 0.075 | 0.158 |
| MED16 (UniProt Q9Y2X0) | -0.025 | -0.044 | -0.046 | 0.036 | 0.162 | -0.017 | 0.046 | 0.014 | 0.076 | -0.03 | 0.128 | 0.101 | 0.004 | -0.262 | -0.002 | 0.031 | 0.086 | 0.05 | 0.087 | 0.06 |
| KDELR2 (UniProt P33947) | 0.058 | 0.099 | 0.064 | -0.094 | -0.13 | -0.079 | -0.054 | -0.128 | -0.064 | 0.036 | 0.033 | -0.18 | -0.089 | -0.02 | -0.031 | -0.016 | -0.125 | 0.017 | -0.063 | 0.255 |
| KNTC1 (UniProt P50748) | -0.027 | -0.003 | -0.021 | 0.026 | 0.034 | 0.042 | 0.036 | 0.092 | 0.082 | 0.035 | -0.255 | -0.504 (active) | 0.022 | 0.016 | -0.015 | -0.007 | 0.037 | 0.044 | 0.027 | -0.219 |
| KDM1A isoform 2 (UniProt O60341) | -0.029 | 0.058 | 0.01 | 0.002 | 0.023 | -0.02 | 0.033 | 0.046 | 0.101 | 0.013 | 0.135 | -0.028 | 0.06 | 0.101 | -0.053 | -0.111 | 0.006 | 0.099 | -0.001 | -0.091 |
| KIF21A isoform 4 (UniProt Q7Z4S6) | 0.051 | -0.067 | -0.003 | -0.043 | 0.106 | -0.045 | 0.014 | -0.025 | 0.069 | 0.104 | 0.073 | -0.019 | 0.038 | 0.066 | -0.037 | -0.121 | 0.013 | 0.033 | 0.054 | 0.076 |
| LRPPRC (UniProt P42704) | 0.264 | -0.054 | 0.222 | 0.336 | 0.282 | 0.227 | 0.264 | -0.005 | 0.417 | 0.369 | -0.413 | -0.801 | 0.161 | 0.277 | -0.243 | 0.01 | 0.334 | 0.214 | 0.177 | -0.323 |
| LIAS (UniProt O43766) | -0.044 | 0.119 | -0.128 | -0.002 | -0.057 | -0.013 | -0.13 | -0.01 | -0.06 | -0.001 | 0.051 | 0.055 | -0.021 | -0.011 | 0.027 | -0.044 | -0.043 | 0.003 | -0.052 | 0.057 |
| LARP4B (UniProt Q92615) | 0.055 | 0.032 | 0.016 | 0.001 | 0.127 | 0.016 | 0.022 | 0.05 | 0.061 | -0.025 | 0.025 | -0.15 | 0.061 | -0.037 | -0.052 | 0.073 | 0.034 | -0.02 | 0.096 | -0.218 |
| LMNB1 (UniProt P20700) | -0.019 | 0.027 | -0.046 | -0.012 | -0.045 | 0.1 | 0.065 | -0.029 | 0.002 | 0.021 | -0.045 | -0.308 (active) | 0.023 | 0.037 | -0.021 | 0.115 | 0.034 | -0.049 | -0.034 | 0.026 |
| MCU (UniProt Q8NE86) | 0 | 0.051 | 0.094 | 0.002 | 0.002 | 0.026 | 0.022 | -0.075 | 0.013 | 0.014 | -0.147 | -0.249 (active) | 0.014 | 0.075 | -0.082 | -0.048 | 0.011 | 0.034 | -0.045 | -0.23 (active) |
| IPO9 (UniProt Q96P70) | 0.029 | 0.033 | 0 | -0.001 | -0.075 | 0.079 | 0.075 | -0.022 | -0.018 | 0.025 | -0.227 (active) | -0.611 (active) | -0.003 | -0.031 | 0.03 | 0.034 | 0.009 | 0.018 | -0.007 | -0.077 |
| LIMD1 (UniProt Q9UGP4) | 0 | 0.009 | 0.037 | -0.012 | -0.022 | 0.024 | 0.084 | 0.019 | 0.02 | -0.017 | -0.055 | -0.245 (active) | 0.042 | -0.018 | 0.026 | 0.002 | 0.015 | 0.064 | -0.028 | -0.043 |
| LARP7 isoform 3 (UniProt Q4G0J3) | -0.011 | 0.054 | -0.03 | -0.053 | 0.016 | 0.027 | 0.045 | 0.004 | -0.03 | 0 | -0.047 | -0.155 | 0.051 | -0.081 | 0.034 | -0.032 | 0.064 | 0.003 | 0.014 | -0.075 |
